# Experimental data reported in ChEMBL document CHEMBL1961873, “Compounds: GSK PKIS; Assays: Nanosyn kinase panel” (2012).
# Several values for one entry are separate records, joined by “and”; a condition that tells them apart may be missing. Equal entries are not always repeated.
# Molecular target: Tyrosine-protein kinase Fgr (Homo sapiens) (UniProt P09769)
# Details: at 0.1 µM
# Chain of Tyrosine-protein kinase Fgr (Homo sapiens) (P09769 2-529 limits assumed): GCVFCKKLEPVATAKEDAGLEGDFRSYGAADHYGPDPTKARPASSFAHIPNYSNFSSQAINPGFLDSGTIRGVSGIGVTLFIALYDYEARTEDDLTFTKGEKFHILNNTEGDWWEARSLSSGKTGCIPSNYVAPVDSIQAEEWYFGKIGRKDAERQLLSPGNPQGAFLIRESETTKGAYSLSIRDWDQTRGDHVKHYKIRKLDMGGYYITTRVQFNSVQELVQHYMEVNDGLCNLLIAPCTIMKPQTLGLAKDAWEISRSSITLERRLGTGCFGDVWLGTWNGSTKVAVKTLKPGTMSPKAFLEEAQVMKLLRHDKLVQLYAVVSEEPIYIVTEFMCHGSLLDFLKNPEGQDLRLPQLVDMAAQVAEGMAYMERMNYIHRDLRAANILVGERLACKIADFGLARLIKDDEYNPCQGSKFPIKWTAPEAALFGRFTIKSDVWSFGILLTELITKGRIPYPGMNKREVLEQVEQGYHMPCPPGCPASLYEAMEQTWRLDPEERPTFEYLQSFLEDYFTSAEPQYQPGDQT
row,SMILES,inhibition
1,CC1=C(C(=O)Nc2ccc3[nH]nc(C)c3c2)C(c2ccc(C(F)(F)F)cc2)CC(=O)N1 (configuration not stated),1.2%
2,COc1cc(N2CCN(C(C)C)CC2)ccc1Nc1nc(Nc2cccc3ncccc23)c2cc[nH]c2n1,-0.04%
3,COc1cc(Nc2ncc(-c3ccccc3)o2)cc(OC)c1,5.71%
4,COc1cccc(Nc2nccc(-c3cnn4ncccc34)n2)c1,7.08%
5,O=C(Nc1n[nH]c2nnc(-c3cccnc3)cc12)C1CC1,2.57%
6,CN1CCN(Cc2ccc(-c3cc4ncnc(Nc5ccc(OCc6cccc(F)c6)c(Cl)c5)c4s3)o2)CC1,5.67% and 10.9%
7,CCCNc1cccc(-n2ncc3c(N/N=C/c4ccncc4)ncnc32)c1,18.9%
8,CS(=O)(=O)Nc1ccc(-c2ccc3c(NC(=O)C4CC4)n[nH]c3c2)cc1,1.59%
9,COc1cccc(-n2ncc3c(N/N=C/c4ccc(C(=O)NCCN(C)C)cc4)ncnc32)c1,47.4%
10,O=C(O[C@H]1CN[C@H](C#Cc2cc3ncnc(Nc4ccc(OCc5cccc(F)c5)c(Cl)c4)c3s2)C1)N1CCOCC1,4.25%
11,O=C(O[C@H]1CN[C@H](C#Cc2cc3ncnc(Nc4ccc5c(cnn5Cc5ccccc5)c4)c3s2)C1)N1CCOCC1,2.54%
12,CCn1c(-c2nonc2N)nc2cncc(C(=O)NCCNC)c21,1.3%
13,O=C(O[C@H]1CN[C@H](C#Cc2cc3ncnc(Nc4ccc5c(ccn5Cc5cc(F)ccc5F)c4)c3s2)C1)N1CCOCC1,2.14%
14,c1ccc(-c2n[nH]cc2-c2ccnc(-c3ccc(OCCn4ccnc4)cc3)c2)nc1,0.78%
15,COc1cc2c(cc1Nc1nc(Nc3cccc(F)c3C(N)=O)c3cc[nH]c3n1)N(C(=O)CN1CCN(C(C)C)CC1)CC2,0.5%
16,CNC(=O)c1cncc(/C=C/c2ccccc2C)c1,5.41%

row,SMILES,inhibition
1,N#Cc1cccc(Nc2ncc(-c3ccccc3)o2)c1,5.47%
2,CCN1CCC(C(=O)Nc2n[nH]c3nnc(-c4cccc(F)c4F)cc23)CC1,1.72%
3,Nc1nonc1-c1nc2cnccc2n1C1CC1,1.63% and 3.54%
4,O=C1Nc2ccccc2/C1=C1\CCc2cc(O)ccc21,2.44%
5,Fc1ccc(Nc2nccc(-c3c(-c4ccc(C(F)(F)F)cc4)nn4ncccc34)n2)cc1F,-0.18%
6,CCS(=O)(=O)c1ccc(OC)c(Nc2ncc(-c3cccc(F)c3)o2)c1,40.2%
7,OCCCNc1nccc(-c2c(-c3ccc(F)cc3)nn3cc(C(F)(F)F)ccc23)n1,2.9%
8,CN(c1ccc(NC(=O)NCCN2CCOCC2)cc1)c1ccnc(Nc2ccc(CS(C)(=O)=O)cc2)n1,3.44%
9,Nc1nccc(-c2c(-c3ccc(F)cc3)ncn2C2CCNCC2)n1,-0.15% and 1.9%
10,CC1(C)CC(n2cnc(-c3ccc(F)cc3)c2-c2ccnc(N)n2)CC(C)(C)N1,0.26%
11,Cn1c(-c2nonc2N)nc2cnccc21,2.79%
12,COc1ccc2ncn(-c3cc(O[C@H](C)c4ccccc4C(F)(F)F)c(C(N)=O)s3)c2c1,0.34%
13,Cc1c2ccc(N(C)c3ccnc(Nc4cccc(S(N)(=O)=O)c4)n3)cc2nn1C,26%
14,CNC(=O)c1ncccc1Nc1nc(Nc2cc3c(cc2OC)CCCN3C(=O)CN(C)C)nc2[nH]ccc12,1.73%
15,COC(=O)Nc1nc2cc(Oc3ccc(NC(=O)Nc4ccccc4)cc3)ccc2[nH]1,4.41%

# Molecular target: Tyrosine-protein kinase Fgr (Homo sapiens) (UniProt P09769)
# Details: at 1 µM
row,SMILES,inhibition
1,CC1=C(C(=O)Nc2ccc3[nH]nc(C)c3c2)C(c2ccc(C(F)(F)F)cc2)CC(=O)N1 (configuration not stated),3.75%
2,COc1cc(N2CCN(C(C)C)CC2)ccc1Nc1nc(Nc2cccc3ncccc23)c2cc[nH]c2n1,3.16%
3,COc1cc(Nc2ncc(-c3ccccc3)o2)cc(OC)c1,30.2%
4,COc1cccc(Nc2nccc(-c3cnn4ncccc34)n2)c1,19.3%
5,O=C(Nc1n[nH]c2nnc(-c3cccnc3)cc12)C1CC1,2.95%
6,CN1CCN(Cc2ccc(-c3cc4ncnc(Nc5ccc(OCc6cccc(F)c6)c(Cl)c5)c4s3)o2)CC1,30.3% and 30.1%
7,CCCNc1cccc(-n2ncc3c(N/N=C/c4ccncc4)ncnc32)c1,52%
8,CS(=O)(=O)Nc1ccc(-c2ccc3c(NC(=O)C4CC4)n[nH]c3c2)cc1,7.28%
9,COc1cccc(-n2ncc3c(N/N=C/c4ccc(C(=O)NCCN(C)C)cc4)ncnc32)c1,82.1%
10,O=C(O[C@H]1CN[C@H](C#Cc2cc3ncnc(Nc4ccc(OCc5cccc(F)c5)c(Cl)c4)c3s2)C1)N1CCOCC1,1.43%
11,O=C(O[C@H]1CN[C@H](C#Cc2cc3ncnc(Nc4ccc5c(cnn5Cc5ccccc5)c4)c3s2)C1)N1CCOCC1,11.2%
12,CCn1c(-c2nonc2N)nc2cncc(C(=O)NCCNC)c21,4.66%
13,O=C(O[C@H]1CN[C@H](C#Cc2cc3ncnc(Nc4ccc5c(ccn5Cc5cc(F)ccc5F)c4)c3s2)C1)N1CCOCC1,2.6%
14,c1ccc(-c2n[nH]cc2-c2ccnc(-c3ccc(OCCn4ccnc4)cc3)c2)nc1,2.78%
15,COc1cc2c(cc1Nc1nc(Nc3cccc(F)c3C(N)=O)c3cc[nH]c3n1)N(C(=O)CN1CCN(C(C)C)CC1)CC2,0.3%
16,CNC(=O)c1cncc(/C=C/c2ccccc2C)c1,9.23%

row,SMILES,inhibition
1,N#Cc1cccc(Nc2ncc(-c3ccccc3)o2)c1,13.5%
2,CCN1CCC(C(=O)Nc2n[nH]c3nnc(-c4cccc(F)c4F)cc23)CC1,3.35%
3,Nc1nonc1-c1nc2cnccc2n1C1CC1,4.78% and 2.49%
4,O=C1Nc2ccccc2/C1=C1\CCc2cc(O)ccc21,15.4%
5,Fc1ccc(Nc2nccc(-c3c(-c4ccc(C(F)(F)F)cc4)nn4ncccc34)n2)cc1F,4.23%
6,CCS(=O)(=O)c1ccc(OC)c(Nc2ncc(-c3cccc(F)c3)o2)c1,76.2%
7,OCCCNc1nccc(-c2c(-c3ccc(F)cc3)nn3cc(C(F)(F)F)ccc23)n1,8.24%
8,CN(c1ccc(NC(=O)NCCN2CCOCC2)cc1)c1ccnc(Nc2ccc(CS(C)(=O)=O)cc2)n1,11.3%
9,Nc1nccc(-c2c(-c3ccc(F)cc3)ncn2C2CCNCC2)n1,4.65% and 8.7%
10,CC1(C)CC(n2cnc(-c3ccc(F)cc3)c2-c2ccnc(N)n2)CC(C)(C)N1,3.54%
11,Cn1c(-c2nonc2N)nc2cnccc21,3.33%
12,COc1ccc2ncn(-c3cc(O[C@H](C)c4ccccc4C(F)(F)F)c(C(N)=O)s3)c2c1,1.98%
13,Cc1c2ccc(N(C)c3ccnc(Nc4cccc(S(N)(=O)=O)c4)n3)cc2nn1C,64.7%
14,CNC(=O)c1ncccc1Nc1nc(Nc2cc3c(cc2OC)CCCN3C(=O)CN(C)C)nc2[nH]ccc12,7.26%
15,COC(=O)Nc1nc2cc(Oc3ccc(NC(=O)Nc4ccccc4)cc3)ccc2[nH]1,3.18%
